Screening results from PubChem.
An excerpt weighted towards active compounds, which were near 9.4% of everything screened.
Pf growth 48h = P. falciparum growth inhibition at 48 hours (one generation) | P. falciparum luciferase growth in erythrocytes, 48 h | Potency, µM (highest dose often 28.7 µM), usual class: inhibitors | hit rate 5.9% among 310,000
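In quantitative HTS format, infected erythrocytes bearing luciferase-reporter parasites were treated for a single generation at 37 C. Luminescence after adding detection reagent served as the growth measure.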
AMA1 RON2 block = disrupts binding of P. falciparum AMA1 to RON2 | AlphaScreen AMA1-biotinylated RON2 peptide binding | Potency, µM (series often up to 58.2 µM), actives largely listed as inhibitors | AID 720542 | hit rate 0.2% among 360,000; also: nearly all actives have a fitted effect of over 45% in size
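AMA1 (3D7) with his tag at 25 nM final met compounds first, then biotinylated RON2 peptide at 25 nM; detection used donor plus acceptor beads, 10 µg/mL apiece, read by AlphaScreen after 30 min at room temperature.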
SARS PLpro yeast = inhibitors of SARS-CoV papain-like protease in yeast. S. cerevisiae expressing SARS-CoV PLpro, growth rescue. hit rate 0.19% among 330,000. AID 485353. Potency, µM (titrated, usually from 32.9 µM), most hits filed as activators; calls by dose curve; also: nearly all actives have a fitted effect of over 55% in size
Pf growth 96h = P. falciparum growth inhibition at 96 hour, primary screen for plastid delayed-death inhibitors. AID 504834. P. falciparum luciferase reporter growth, 96 h. hit rate 6.9% among 320,000. Potency, µM (titrated, usually from 28.7 µM), actives largely listed as inhibitors
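Parasite growth measured via integrated firefly luciferase reporter in P. falciparum. Infected erythrocytes at 2% hematocrit, 0.05% parasitemia final were treated 96 hours at 37 C under 5% CO2, and luminescence was read.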
Of the large screens only hits and unclear results are named; the others gave an inactive call. Unless noted, calls follow the shape of the dose curve; as a rule, active = well fitted curve in the direction sought with a large enough effect; inconclusive = small, poorly fitted or top-dose-only effect, or another doubt; inactive = no such curve, though single readings can be large; an effect the other way counts as inactive or inconclusive.

Cc1sc(N/N=C/C=C/c2ccccc2)nc1-c1ccccc1	Pf growth 48h inconclusive, SARS PLpro yeast 13µM, Pf growth 96h inconclusive
Cn1c(=O)c2cc(S(=O)(=O)Nc3cccc(F)c3)ccc2n(C)c1=O	Pf growth 96h 15µM (no result: Pf growth 48h)
CC1SC(=NC(=O)c2ccncc2)NC1=O (stereo not drawn)	none
CCOC(=O)CC1C(=O)NCCN1S(=O)(=O)c1ccccc1Cl (stereo not drawn)	Pf growth 96h inconclusive
COc1ccccc1N1CCN(C(=O)COc2cc(C)ccc2C)CC1	none
Cc1cccc(NCc2ccc(O)c3ncccc23)c1	Pf growth 96h inconclusive
COc1ccc(N2CCN(C(=O)CN(c3cccc(OC)c3)S(=O)(=O)c3ccccc3)CC2)cc1	Pf growth 48h 13.1µM, AMA1 RON2 block inconclusive, SARS PLpro yeast inconclusive, Pf growth 96h inconclusive
CC(=O)Oc1cc2cccc(OC(C)=O)c(=O)c2c(OC(C)=O)c1OC(C)=O	Pf growth 48h inconclusive, AMA1 RON2 block 1.8µM, SARS PLpro yeast 8.9µM, Pf growth 96h 15µM
O=C(NCCCN1CCN(c2ccccc2F)CC1)C1CC(=O)N(C2CCCC2)C1 (stereo not drawn)	Pf growth 96h 12µM (no result: Pf growth 48h)
OCc1ccnc2c(O)cccc12	Pf growth 48h 2.3µM, AMA1 RON2 block 11µM, Pf growth 96h inconclusive
CCOC(=O)c1c(-c2ccccc2)csc1NC(=S)N(CC)CC	Pf growth 48h 12µM, Pf growth 96h 5.2µM
CCOC(=O)c1c(-c2cc(OC)c(OC)c(OC)c2)csc1NC(=O)c1ccccc1	none (no result: Pf growth 48h, SARS PLpro yeast, Pf growth 96h)
CC(=O)Nc1sc(N/N=C/c2ccc(O)cc2)nc1-c1ccc(C)cc1	Pf growth 48h inconclusive, Pf growth 96h inconclusive
Cc1ccc(NC(=O)COc2ccccc2C#N)cc1S(=O)(=O)N1CCCCCC1	Pf growth 48h inconclusive, Pf growth 96h 8.3µM
CC(C)NC(=O)CCc1nc2cccnc2n1-c1ccccc1	none
CS(=O)(=O)N1CCN(C(=O)C2c3ccccc3Oc3ccccc32)CC1	none (no result: Pf growth 96h)
Cc1ccc(-c2c(C(=O)N/N=C/c3cccs3)nnn2-c2nonc2N)cc1	Pf growth 48h inconclusive, Pf growth 96h 1.2µM
COc1ccc([C@H]2CC(=O)C=C(c3ccc(Br)c4ccccc34)C2)cc1	none (no result: Pf growth 48h, Pf growth 96h)
O=C(c1cccc([N+](=O)[O-])c1)N(c1ccccn1)c1ccccn1	none
Cc1cc(Br)ccc1NS(=O)(=O)c1c(C)[nH]c(=O)[nH]c1=O	Pf growth 96h 5.2µM
Cc1ccc(CNC(=O)CC(C)S(=O)(=O)c2ccc3c(c2)NC(=O)CO3)cc1 (stereo not drawn)	Pf growth 96h 9.3µM
Cc1nn(CC(=O)c2ccc3c(c2)OCCO3)c(=O)c(C#N)c1C	none (no result: Pf growth 48h, Pf growth 96h)
Nc1nonc1-n1nnc(C(=O)N/N=C/c2cccs2)c1-c1ccc2c(c1)OCO2	Pf growth 48h 0.93µM, Pf growth 96h 0.29µM
O=C(CCS(=O)(=O)c1ccc2c(c1)NC(=O)CO2)NCc1ccccc1	Pf growth 96h 13µM
COc1ccc(CCN2C(=O)c3ccccc3NC2c2cc(Cl)c(O)c(OC)c2)cc1 (stereo not drawn)	Pf growth 48h inconclusive, Pf growth 96h 5.2µM
COc1ccc(/C=C(\C#N)C(=O)NCc2cccs2)cc1OC	Pf growth 96h inconclusive
Cc1ccc(C2C(C#N)=C(N)Oc3c2sc2ccccc32)o1 (stereo not drawn)	Pf growth 48h inconclusive (no result: AMA1 RON2 block)
Oc1cccc2c(-c3nn[nH]n3)ccnc12	Pf growth 48h inconclusive, Pf growth 96h inconclusive (no result: AMA1 RON2 block)
COc1ccc(-c2noc(-c3ccccc3F)n2)cc1	Pf growth 96h 9.3µM (no result: Pf growth 48h)
Cn1c(=O)c(=O)n(C)c2cc(S(=O)(=O)Nc3ccc4c(c3)OCCO4)ccc21	Pf growth 48h 3.3µM
O=CN1CCN(C(=O)c2ccccc2F)CC1	none (no result: Pf growth 96h)
COc1cc2cccc(OC)c(=O)c2c(O)c1OC	none
CC(=O)Oc1ccc(OC(C)=O)c(S(=O)(=O)c2ccc(C)c(C)c2)c1	Pf growth 96h 12µM
COc1ccccc1N1CCN(C(=O)C(Sc2ccccc2)c2ccccc2)CC1 (stereo not drawn)	Pf growth 48h 13.1µM
Cc1ccc(OCc2cc(C(=O)N3CCc4sccc4C3)no2)cc1C	Pf growth 96h inconclusive
COc1ccc(/C=N/Nc2nc(-c3ccc(C)cc3)c(NC(C)=O)s2)cc1	Pf growth 48h 2.3µM, Pf growth 96h 4.7µM
COc1ccc(OC)c(NC(=O)Cn2c(-c3ccc(Cl)cc3)noc2=O)c1	Pf growth 48h 4.1µM
O=C1c2oc3ccc(F)cc3c(=O)c2C(c2ccncc2)N1CCN1CCOCC1 (stereo not drawn)	none (no result: AMA1 RON2 block)
Cc1ccccc1OCCC(=O)OCC(=O)Nc1ccc(C)c(S(=O)(=O)N2CCCCC2)c1	none (no result: Pf growth 48h, SARS PLpro yeast, Pf growth 96h)
CCc1nc(SCC(=O)c2cccc([N+](=O)[O-])c2)n[nH]1	none
CCC(=O)Nc1nc(C)c(C(=O)NC2CCCCC2)s1	Pf growth 48h 3.7µM, Pf growth 96h inconclusive
Cc1ccsc1/C=N/NC(=O)c1nnn(-c2nonc2N)c1-c1ccc2c(c1)OCO2	Pf growth 48h 3.3µM, Pf growth 96h 0.13µM
CCc1ccc(C2CC(c3ccc(C)cc3)n3nc(N)nc3N2)cc1 (stereo not drawn)	none (no result: Pf growth 48h, SARS PLpro yeast, Pf growth 96h)
CC(C)Nc1nc(NC(C)C)nc(N(C)N)n1	Pf growth 96h 3.7µM (no result: Pf growth 48h)
CCn1c(=O)cc(SCC(=O)NCCCN2CCN(c3ccccc3F)CC2)c2ccccc21	Pf growth 48h 12µM, Pf growth 96h inconclusive
CCc1cc2c(=O)c(-c3cscn3)coc2cc1OC	none (no result: AMA1 RON2 block)
Cc1ccc(S(=O)(=O)Nc2ccc(-c3nc4cc(NS(=O)(=O)c5ccc(C)cc5)ccc4o3)cc2)cc1	Pf growth 96h 4.1µM (no result: Pf growth 48h, AMA1 RON2 block)
O=C(Cc1ccc(NC(=O)C2CCN(C(=O)c3ccccc3)CC2)cc1)Nc1cccc(C(=O)N2CCCC2)c1	none (no result: Pf growth 48h, SARS PLpro yeast, Pf growth 96h)
CCC(C)(C)n1nnnc1C(c1ccccc1OC)N1CCN(C(=O)c2ccco2)CC1 (stereo not drawn)	Pf growth 48h 1.85µM
Cc1cc(C(=O)Cn2nc(C(=O)O)c3ccccc3c2=O)c(C)n1-c1ccccc1	none
COc1cccc(CN2CCN(C(=O)C3CCC(=O)N(C4CCCC4)C3)CC2)c1 (stereo not drawn)	Pf growth 48h inconclusive, SARS PLpro yeast inconclusive
C[C@H]1CCCCO[C@H](CN(C)C(=O)Nc2ccc(F)cc2)[C@@H](C)CN([C@@H](C)CO)C(=O)c2cc(NC(=O)Nc3ccc4c(c3)OCO4)ccc2O1	none (no result: Pf growth 48h, SARS PLpro yeast, Pf growth 96h)
COc1ccccc1-n1c(-c2ccc(F)cc2)coc1=O	Pf growth 96h inconclusive
CC(CC(=O)N1CCN(c2ccccc2)CC1)S(=O)(=O)c1ccc2c(c1)NC(=O)CO2 (stereo not drawn)	Pf growth 96h 5.9µM
CC(=O)Oc1cc2c(C(=O)NCc3ccncc3)c(C)oc2c2ccccc12	Pf growth 96h inconclusive
O=C1c2oc3ccc(F)cc3c(=O)c2C(c2cccc(O)c2)N1CCCN1CCOCC1 (stereo not drawn)	Pf growth 96h 10µM
CC(=O)Nc1sc(N/N=C/c2ccccc2)nc1-c1ccc(C)cc1	Pf growth 48h 7.4µM, Pf growth 96h inconclusive
COc1ccc(C)cc1NC(=O)CN1CCN(S(=O)(=O)c2ccc(C(C)C)cc2)CC1	Pf growth 48h 13µM
Cc1ccc2oc3c(c(=O)c2c1)C(c1cccc(Cl)c1)N(CCCN1CCOCC1)C3=O (stereo not drawn)	Pf growth 48h 2.6µM, Pf growth 96h inconclusive
